Measurements as given in PubChem BioAssay (NCI).
The panel holds about 79,000 compounds, 15% with a hit somewhere; the sample as a whole holds those more often. The source made the active and inactive calls. Cut-off read from the data, not from the text of the source: active = growth inhibition above about 70%; inactive = the rest.

Tests used:
[1] = NCI Yeast Anticancer Drug Screen. Data for the rad52 strain (AID 147);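 note: 0% = growth of vehicle-treated control cultures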; conditions: S. cerevisiae rad52 mutant growth inhibition, hits give high values
Outline: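 Vehicle-treated cultures served as the reference for growth inhibition of compound-exposed yeast bearing a DNA repair mutation.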

[2] = NCI Yeast Anticancer Drug Screen. Data for the wt1 strain (AID 149);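 note: 0% = growth of vehicle-treated wt1 cultures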; conditions: S. cerevisiae wt1 strain (SPY 50644) growth inhibition, hits give high values
Outline: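 Compounds are added to wt1 yeast cultures. Growth is then measured. Inhibition is expressed relative to vehicle-treated controls.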

[3] = NCI Yeast Anticancer Drug Screen. Data for the rad50EPP+ strain (AID 151);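 note: 0% = growth of vehicle-treated control cultures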; conditions: S. cerevisiae rad50 mutant strain, hits give high values
Outline: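 In this screen, rad50EPP+ yeast were exposed to compounds. Growth inhibition was scored against vehicle-treated controls.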

[4] = NCI Yeast Anticancer Drug Screen. Data for the mgt1 strain (AID 153); conditions: S. cerevisiae mgt1 mutant growth inhibition, hits give high values
Outline: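 mgt1 strain exposed; growth vs vehicle control recorded as inhibition.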

[5] = NCI Yeast Anticancer Drug Screen. Data for the rad50 strain (AID 155);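 note: 0% = growth of vehicle-only cultures of the same strain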; conditions: S. cerevisiae rad50 strain growth inhibition, hits give high values
Outline: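 Inhibition values express reduced yeast growth in compound-treated cultures relative to vehicle-treated controls.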

[6] = NCI Yeast Anticancer Drug Screen. Data for the mec2-1 strain (AID 157); conditions: S. cerevisiae mec2-1 strain, hits give high values
Outline: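 Vehicle-treated cultures served as reference for growth inhibition of compound-exposed mec2-1 yeast.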

[7] = NCI Yeast Anticancer Drug Screen. Data for the rad14 strain (AID 159);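 note: 0% = growth of vehicle-treated control cultures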; conditions: S. cerevisiae rad14 strain growth inhibition, hits give high values
Outline: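 A mutant yeast strain defective in DNA damage repair is treated with compound; inhibition of its growth is scored against untreated, vehicle-exposed cultures.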

[8] = NCI Yeast Anticancer Drug Screen. Data for the sgs1 mgt1 strain (AID 161);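 note: 0% = growth of cultures given vehicle only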; conditions: S. cerevisiae sgs1 mgt1 strain, hits give high values
Outline: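 Genetically altered yeast, compound exposure, growth inhibition relative to vehicle.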

[9] = NCI Yeast Anticancer Drug Screen. Data for the CLN2oe strain (AID 163);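 note: 0% = growth of vehicle-only control cultures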; conditions: S. cerevisiae CLN2oe strain, hits give high values
Outline: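 Inhibition relative to vehicle-treated yeast is reported. Cells: strain with genetic alteration in cell-cycle control, grown with compound.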

[10] = NCI Yeast Anticancer Drug Screen. Data for the cln2 rad14 strain (AID 165);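 note: 0% = growth equal to vehicle treated cultures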; conditions: S. cerevisiae cln2 rad14 strain, hits give high values
Outline: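 Each compound was tested on cln2 rad14 yeast. Inhibition of growth was calculated against vehicle-exposed controls.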

[11] = NCI Yeast Anticancer Drug Screen. Data for the bub3 strain (AID 167); conditions: S. cerevisiae bub3 mutant strain, hits give high values
Outline: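 Steps: expose the mutant yeast strain to compound; grow alongside vehicle-treated cultures; measure growth; express inhibition against the vehicle cultures.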

[12] = NCI Yeast Anticancer Drug Screen. Data for the wt2 strain (AID 169);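 note: 0% = growth of vehicle-treated yeast cultures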; conditions: S. cerevisiae wt2 strain growth inhibition, hits give high values
Outline: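 Inhibition of yeast growth was determined after compound treatment, normalised to controls receiving only vehicle.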

[13] = NCI Yeast Anticancer Drug Screen. Data for the mlh1 strain (AID 171);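 note: 0% = growth of vehicle-treated control cultures of the same strain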; conditions: S. cerevisiae mlh1 strain growth inhibition, hits give high values
Outline: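 Vehicle-normalised growth inhibition of a repair- or checkpoint-altered yeast strain following compound treatment.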

[14] = NCI Yeast Anticancer Drug Screen. Data for the sgs1 strain (AID 173);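 note: 0% = growth of vehicle-only control cultures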; conditions: S. cerevisiae sgs1 mutant, hits give high values
Outline: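 Screen format: yeast with repair or checkpoint alterations, compound exposure, growth read relative to vehicle.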

[15] = NCI Yeast Anticancer Drug Screen. Data for the mlh1 rad18 strain (AID 175); conditions: S. cerevisiae mlh1 rad18 strain growth inhibition, hits give high values
Outline: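 Vehicle-treated cultures served as the reference for growth inhibition in a yeast strain carrying DNA damage repair alterations exposed to each compound.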

[16] = NCI Yeast Anticancer Drug Screen. Data for the rad18 strain (AID 177); conditions: S. cerevisiae rad18 mutant growth inhibition, hits give high values
Outline: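 Test articles were incubated with altered yeast defective in DNA damage repair. Results are given as inhibition of growth versus vehicle.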

[17] = at 5.0 µM (retest, dose inferred, filed as 0.5)
[18] = at 50.0 µM (retest, dose inferred, filed as 5.0)

Measured: growth inhibition

O=C(NCCCNCCN1C(=O)c2cccc3cc([N+](=O)[O-])cc(c23)C1=O)c1cc(-c2ccccc2)nc2ccccc12
inactive: [1]; at 1.2 µM -2% | [1]; at 3.7 µM 2% | [1]; at 11.0 µM 6% | [1]; at 33.0 µM 38% | [2]; at 1.2 µM 0% | [2]; at 3.7 µM -1% | [2]; at 11.0 µM -2% | [2]; at 33.0 µM -6% | [3]; at 1.2 µM 0% | [3]; at 3.7 µM 2% | [3]; at 11.0 µM 8% | [3]; at 33.0 µM 19% | [3]; at 100.0 µM 57% | [4]; at 1.2 µM -1% | [4]; at 3.7 µM 0% | [4]; at 11.0 µM -1% | [4]; at 33.0 µM 8% | [5]; at 1.2 µM -2% | [5]; at 3.7 µM 2% | [5]; [17] -11% | [5]; at 11.0 µM 8% | [5]; at 33.0 µM 64% | [6]; at 1.2 µM 0% | [6]; at 3.7 µM -1% | [6]; [17] -1% | [6]; at 11.0 µM 0% | [6]; at 33.0 µM 5% | [7]; at 1.2 µM -1% | [7]; at 3.7 µM -1% | [7]; at 11.0 µM 4% | [7]; at 33.0 µM 21% | [8]; [17] -2% | [9]; at 1.2 µM 1% | [9]; at 3.7 µM 3% | [9]; at 11.0 µM -4% | [9]; at 33.0 µM 10% | [10]; [17] 33% | [11]; at 1.2 µM -4% | [11]; at 3.7 µM 0% | [11]; [17] -9% | [11]; at 11.0 µM 2% | [11]; at 33.0 µM 9% | [12]; at 1.2 µM -1% | [12]; at 3.7 µM -1% | [12]; at 11.0 µM -2% | [12]; at 33.0 µM -2% | [13]; at 1.2 µM -3% | [13]; at 3.7 µM 1% | [13]; at 11.0 µM 1% | [13]; at 33.0 µM 9% | [14]; at 1.2 µM -1% | [14]; at 3.7 µM 1% | [14]; at 11.0 µM 2% | [14]; at 33.0 µM 17% | [15]; [17] -1% | [16]; at 1.2 µM -3% | [16]; at 3.7 µM -2% | [16]; at 11.0 µM -1% | [16]; at 33.0 µM 10%
active: [1]; at 100.0 µM 98% | [2]; at 100.0 µM 96% | [4]; at 100.0 µM 99% | [5]; [18] 98% | [5]; at 50.0 µM 94.3% | [5]; at 100.0 µM 99% | [6]; [18] 86% | [6]; at 50.0 µM 91% | [6]; at 100.0 µM 99% | [7]; at 100.0 µM 99% | [8]; [18] 96% | [8]; at 50.0 µM 93.5% | [9]; at 100.0 µM 98% | [10]; [18] 78% | [10]; at 50.0 µM 93.6% | [11]; [18] 97% | [11]; at 50.0 µM 93.3% | [11]; at 100.0 µM 98% | [12]; at 100.0 µM 99% | [13]; at 100.0 µM 99% | [14]; at 100.0 µM 98% | [15]; [18] 97% | [15]; at 50.0 µM 97.6% | [16]; at 100.0 µM 99%

CC(C)=NOC(=O)Nc1ccc(Cl)cc1
inactive: [1]; at 1.2 µM 1% | [1]; at 3.7 µM -7% | [1]; at 11.0 µM -8% | [1]; at 33.0 µM 15% | [1]; at 100.0 µM 66% | [2]; at 1.2 µM -24% | [2]; at 3.7 µM -27% | [2]; at 11.0 µM -21% | [2]; at 33.0 µM -18% | [2]; at 100.0 µM 14% | [3]; at 1.2 µM -32% | [3]; at 3.7 µM 18% | [3]; at 11.0 µM 23% | [4]; at 1.2 µM -41% | [4]; at 3.7 µM -60% | [4]; at 11.0 µM -56% | [4]; at 33.0 µM -11% | [5]; at 1.2 µM 2% | [5]; at 3.7 µM 11% | [5]; at 11.0 µM -3% | [5]; at 33.0 µM 28% | [5]; at 50.0 µM 58.2% | [5]; at 100.0 µM 67% | [6]; at 1.2 µM -40% | [6]; at 3.7 µM -26% | [6]; at 11.0 µM -24% | [6]; at 33.0 µM -7% | [6]; at 50.0 µM 29.9% | [6]; at 100.0 µM 47% | [7]; at 1.2 µM -48% | [7]; at 3.7 µM -50% | [7]; at 11.0 µM -30% | [7]; at 33.0 µM -25% | [7]; at 100.0 µM 45% | [8]; [17] 0% | [9]; at 1.2 µM -30% | [9]; at 3.7 µM -18% | [9]; at 11.0 µM -6% | [9]; at 33.0 µM 8% | [9]; at 100.0 µM 38% | [10]; at 50.0 µM 37.2% | [11]; at 1.2 µM -12% | [11]; at 3.7 µM -1% | [11]; [17] 28% | [11]; at 11.0 µM 0% | [11]; at 33.0 µM 8% | [11]; at 50.0 µM 47% | [11]; at 100.0 µM 64% | [12]; at 1.2 µM -34% | [12]; at 3.7 µM -25% | [12]; at 11.0 µM -21% | [12]; at 33.0 µM 5% | [13]; at 1.2 µM -25% | [13]; at 3.7 µM -17% | [13]; at 11.0 µM -22% | [13]; at 33.0 µM 21% | [14]; at 1.2 µM -16% | [14]; at 3.7 µM -12% | [14]; at 11.0 µM -14% | [14]; at 33.0 µM 33% | [15]; [17] 61% | [15]; at 50.0 µM 46.7% | [16]; at 1.2 µM -32% | [16]; at 3.7 µM -38% | [16]; at 11.0 µM -39% | [16]; at 33.0 µM 10%
active: [3]; at 33.0 µM 79% | [3]; at 100.0 µM 95% | [4]; at 100.0 µM 74% | [5]; [17] 87% | [5]; [18] 98% | [6]; [17] 76% | [6]; [18] 99% | [8]; [18] 92% | [8]; at 50.0 µM 72.8% | [10]; [17] 77% | [10]; [18] 90% | [11]; [18] 81% | [12]; at 100.0 µM 79% | [13]; at 100.0 µM 83% | [14]; at 100.0 µM 84% | [15]; [18] 99% | [16]; at 100.0 µM 72%
